hDAT+cocaine: modulates human dopamine transporter uptake under cocaine | LLC-PK1 hDAT cells, [14C]-dopamine uptake with cocaine IC80; actives deviate in either direction | B-score at 10 µM | 110,000 compounds, 1.3% hits | AID 449768;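 active means Z score or B-score, a plate-position-corrected score, falls beyond the plate's 99.7% confidence bounds, in either direction; inactive means both scores lie inside the 99.7% bounds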
Target sequence (Q01959 whole entry, looked up): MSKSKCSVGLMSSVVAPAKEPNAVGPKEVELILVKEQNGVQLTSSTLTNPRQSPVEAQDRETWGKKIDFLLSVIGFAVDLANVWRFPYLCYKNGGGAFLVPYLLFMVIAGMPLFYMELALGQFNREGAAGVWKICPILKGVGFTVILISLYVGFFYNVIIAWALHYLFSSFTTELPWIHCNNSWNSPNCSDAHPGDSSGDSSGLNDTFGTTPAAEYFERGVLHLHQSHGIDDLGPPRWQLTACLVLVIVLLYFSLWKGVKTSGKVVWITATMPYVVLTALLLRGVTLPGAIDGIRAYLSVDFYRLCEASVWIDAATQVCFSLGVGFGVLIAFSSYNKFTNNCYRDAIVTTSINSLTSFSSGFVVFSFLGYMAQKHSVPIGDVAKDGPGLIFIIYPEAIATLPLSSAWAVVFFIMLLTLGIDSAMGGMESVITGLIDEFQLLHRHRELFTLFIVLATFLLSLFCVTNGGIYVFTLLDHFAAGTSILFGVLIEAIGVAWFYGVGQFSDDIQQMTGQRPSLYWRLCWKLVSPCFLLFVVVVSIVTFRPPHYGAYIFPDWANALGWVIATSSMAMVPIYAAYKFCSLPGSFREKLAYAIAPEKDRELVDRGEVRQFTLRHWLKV
CYP2C9 act: CYP2C9 (human) activation. P11712. recombinant CYP2C9, luciferin-H conversion, luminescence; hits give high values; factor 1 = untreated enzyme, 0 = blocked. activation factor at 5 µM. 96,000 compounds, 1.4% hits. AID 1024;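 active means activation factor of 2 or more for CYP2C9 at a 5 µM dose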
CYP2C9 inh: human CYP2C9 inhibition; P11712; inhibition, % at 5 µM; AID 777; CYP2C9 Supersomes, luciferin-H conversion, luminescence; 96,000 compounds, 20% hits;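 active means blocking of liver enzyme CYP2C9 beyond about 50% at 5 µM, limit read from the data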
CYP2C19 act: cytochrome P450 2C19 (human) activation | 96,000 tested, under 10 active | AID 1025 | recombinant CYP2C19, luciferin-H EGE luminescence; hits give high values; 0 = fully inhibited enzyme, 1 = untreated enzyme | activation factor at 5 µM | P33261;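 active means activation factor of at least 2 at 5 µM in the primary screen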
CYP2C19 inhib: human CYP2C19 inhibition. P33261. CYP2C19 Supersomes, luciferin-H EGE luminescence, 30 min. inhibition, % at 5 µM. 96,000 compounds, 21% hits. AID 778;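 active means CYP2C19 inhibition above a set limit at 5 µM in the primary screen, cut at about 50% in these data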
D1 allo mod: allosterically modulates the human D1 dopamine receptor | P21728 | HEK293 D1, CRE-luciferase, dopamine EC30 potentiation; actives deviate in either direction | B-score at 10 µM | 58,000 compounds, 5.9% hits | AID 641;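 active means luminescence count or its row- and column-corrected plate score outside the 99.7% band of the plate's sample wells, on either side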
Numbers stand for hits. A selection: hits, their analogues and other compounds. The true share with any hit is near 28%.

COc1cc(C(=O)OCC(=O)Nc2cc(C)on2)cc(OC)c1OC was read as hDAT+cocaine inactive, CYP2C9 act inactive, CYP2C9 inh inactive, CYP2C19 act inactive and CYP2C19 inhib inactive.
`C[C@@H]1C[C@H](Nc2ccccc2)c2ccccc2N1C(=O)c1cccnc1` gave hDAT+cocaine inactive, CYP2C9 act inactive, CYP2C9 inh inactive, CYP2C19 act inactive and CYP2C19 inhib 83.9.
`COC(=O)c1[nH]c2c(c1C)C(=O)CC(c1ccccc1)C2` (stereo not drawn) gave hDAT+cocaine inactive, CYP2C9 act inactive, CYP2C9 inh 71, CYP2C19 act inactive, CYP2C19 inhib 53 and D1 allo mod inactive.
`COC(=O)C(C(C)=O)C1=C/C(=N\S(=O)(=O)c2ccc(C)cc2)c2ccccc2C1=O` (stereo not drawn) gave hDAT+cocaine inactive, CYP2C9 act inactive, CYP2C9 inh 89.0, CYP2C19 act inactive and CYP2C19 inhib 90.4.
COc1ccc(OCC(=O)NC2CC(C)(C)NC(C)(C)C2)cc1 was read as hDAT+cocaine inactive, CYP2C9 act inactive, CYP2C9 inh inactive, CYP2C19 act inactive and CYP2C19 inhib inactive.
`Nc1nnnn1/N=C/c1ccccn1` gave hDAT+cocaine inactive, CYP2C9 act inactive, CYP2C9 inh inactive, CYP2C19 act inactive, CYP2C19 inhib inactive and D1 allo mod inactive.
CSc1nc(Oc2ccc(C)cc2)cc(C(F)(F)F)n1 was read as hDAT+cocaine inactive, CYP2C9 act inactive, CYP2C9 inh inactive, CYP2C19 act inactive and CYP2C19 inhib inactive.
Screening CCOC(=O)N1CCN(c2c(N3CCc4ccccc43)c(=O)c2=O)CC1 returned hDAT+cocaine inactive, CYP2C9 act inactive, CYP2C9 inh inactive, CYP2C19 act inactive, CYP2C19 inhib inactive and D1 allo mod inactive.
Screening CCNc1nc(NCC)nc(N2CC(=O)N(CC(=O)OCC)C2=N)n1 returned hDAT+cocaine inactive.
`Cc1ccc(CNC(=O)C2CCN(S(=O)(=O)c3c(C)noc3/C=C/c3ccco3)CC2)cc1` gave hDAT+cocaine inactive, CYP2C9 act inactive, CYP2C9 inh 57, CYP2C19 act inactive and CYP2C19 inhib inactive.
Cc1ccc(NC(=O)CSc2nc3ccccc3c(=O)n2CCCN2CCCCC2)cc1C was read as hDAT+cocaine inactive, CYP2C9 act inactive, CYP2C9 inh 63, CYP2C19 act inactive and CYP2C19 inhib inactive.
`COc1ccccc1NC(=O)c1ccccc1NS(C)(=O)=O` gave hDAT+cocaine inactive, CYP2C9 act inactive, CYP2C9 inh inactive, CYP2C19 act inactive, CYP2C19 inhib inactive and D1 allo mod inactive.
Screening COc1ccc(NC(=O)c2ccco2)cc1NC(=O)c1c(F)c(F)c(OC)c(F)c1F returned hDAT+cocaine inactive, CYP2C9 act inactive, CYP2C9 inh inactive, CYP2C19 act inactive, CYP2C19 inhib inactive and D1 allo mod inactive.
O=C(Nc1cccn(Cc2c(Cl)cccc2Cl)c1=O)c1ccccc1Cl was read as hDAT+cocaine inactive, CYP2C9 act inactive, CYP2C9 inh 67, CYP2C19 act inactive and CYP2C19 inhib 80.
For Cc1ccc(NC(=O)CCC(=O)NNC(=O)c2ccco2)cc1C the results were hDAT+cocaine inactive, CYP2C9 act inactive, CYP2C9 inh inactive, CYP2C19 act inactive and CYP2C19 inhib inactive.
Screening COc1cc2c(cc1OC)C1(Nc3c-2c(-c2ccccc2)nn3-c2ccccc2)C(=O)Nc2ccccc21 (stereo not drawn) returned hDAT+cocaine inactive, CYP2C9 act inactive, CYP2C9 inh 59.5, CYP2C19 act inactive and CYP2C19 inhib inactive.
For C=CCOc1ccc(NC(=O)C(=O)NCCCn2ccnc2)cc1 the results were hDAT+cocaine inactive, CYP2C9 act inactive, CYP2C9 inh inactive, CYP2C19 act inactive and CYP2C19 inhib inactive.
`Cc1ccc(C)c(NC(=O)Cn2nc(C(F)(F)F)cc2C2CC2)c1` gave hDAT+cocaine inactive, CYP2C9 act inactive, CYP2C9 inh inactive, CYP2C19 act inactive and CYP2C19 inhib inactive.
CCCc1cc(Nc2ccccc2OCC)n2ncnc2n1 was read as hDAT+cocaine inactive, CYP2C9 act inactive, CYP2C9 inh inactive, CYP2C19 act inactive and CYP2C19 inhib inactive.
`Cc1ccc(OCC(=O)NCc2ccccn2)cc1` gave hDAT+cocaine inactive, CYP2C9 act inactive, CYP2C9 inh inactive, CYP2C19 act inactive, CYP2C19 inhib 76 and D1 allo mod inactive.

Screening results deposited in PubChem by several laboratories.
